For 40 sequences, PBM binding z-score results are on record in the supplement of paper PMC6555819.

This experiment concerns VDR:RXRa (NR concentration 270 nM, RXRa partner concentration 90 nM). The experiment in a line: PBM binding z-score (relative to random genomic background probes); higher = stronger binding; sequences stand for … in GC…GCGATTGACAGCGTAGAATGAAGG
On the procedure: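 Protein-binding microarray (Agilent 4x180K custom design, double-stranded 60-nt probes: 5' GC cap, 34-nt variable region, 24-nt constant primer region; full probe sequence given). Purified or IVT nuclear receptor:RXRα heterodimers (3:1 NR:RXRα, mostly 270:90 nM) or homodimers were incubated for 1 h in PBS with 2% milk and no ligand, then detected with Alexa488 antibodies. Fluorescence from o1-orientation probes (~5 replicates averaged) was converted to z-scores against 500 random hg19 background probes. Variable regions are seed direct-repeat (DR0–DR5) sites, all their single-nucleotide variants and half-site ablations.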
In turn, GCGACTGGGGCAACGCAGGTTACCATAAGGTTGG had a PBM binding z-score of -0.0248. In the case of CATACAGGGTCAGCTAGGCCCGAGTAGGGACGGC it was 2.63; in that of CGTCAAAGTTCAACTAAGGAAACGTAAAGCACGC, 4.16; in that of ATCGAAAGGTCGAGGAGAGTATAGAGAAAGGGAA, 2.64. For ACCAGCAGGCCAAGTTTGGGTCACTCAAACAAAG the value was 0.61. For GCTAGTTGGTCAGTTAAAGGTCACACACCGGTCG the value was 3.95.

Turning to GCTTACGGGTCAAAGGTTGTAGCATGAATAGAAT, the PBM binding z-score turned out to be 4.66. For CGTCCAAGGTCAAGGTCAGTCAAAGAGACTCGAA the value was 4.84; for ACTAGCAAGCCAAGGGTCACTCAAGATTAGTCCG, 2.68; for CCGACTGGGGGATAAGGTTACCATAAGCCAGCCC, 0.902. In the case of TAGCCTAGGTCATTCATGGGCCAGTATAGAAAGC it was 2.16; in that of CGTCAAAGTTCAAGGTAACGTACCAGAAAGCAGC, 3.87; in that of CTACCAAGGTGAACAAGCTCGTTGATTACTATTC, 0.121. In the case of TCTTGTCGATCAATAGAGGTTAAGAAAGTGCGCT it was 1.86; in that of CCTAATGGGCCACGAAAGGTCATTGATTCAGTGA, 4.33; in that of CTACCAAGGTGAACAAGGTCGCTGATTACTATTC, 5.5. Consider CCTACTGGGCCATCAGGCCATTGATATCAACGTT, for which the PBM binding z-score was -0.292. For GCGGCTGGGGCATCAGCAGGTTACCATAACTTAA the value was -0.259; for TCTAGTTGGTCACGGTGGTCACACACGACGGGTA, 0.961; for ACTAGTAGTTGACTTAGGGCAACCGATACGACGC, 0.0405.

Sequence CCTAGCGGGCCAGGGTCACTCAAGCATTTCGCTT showed a PBM binding z-score of 2.36.

TCTAGTTGGTCAAAGGTCACACGCTCGAAATGCG gave a PBM binding z-score of 5.38. In the case of TAGCCTAGGTCATGCGGGCAAGTATAGTGTCGGC it was 2.21; in that of ACTAGTTTGTCAGCTGAGGTCACACACAATTCGG, 4.34; in that of CCTACTGGGCCATCACGTCATTGATATCAACGTT, -0.314. In the case of CCTTACGGGTCATGAGGTTATAGCACGACGAGCG it was 4.92; in that of GCTATCAGGCCATTTGGGTCACTCAATGACGGGC, 1.38. In the case of CCTACTGGGCCATTCAGAGGTAATTGATCATATG it was -0.36; in that of AATACAGGGTCACTAGGCCAGATTAGGTACGAAT, 4.21; in that of GGAACGAGGGCAAGTTGATGGCAGAGTTTGATGG, 0.912. With ATCTCTTGGTAAAAGTTCAGTGAATCCCGAGGAT, the PBM binding z-score came to 1.14. In the case of CAGCCTAGGTCAGGGCCAGTATTGGAGGAACGTT it was -0.0862. For GCTTTTAGATCAAGGTTAAGAAAGACTAAGCTAA the value was 0.374; for CTACCAAGGTGAACAAGGTCCTTGATTACTATTC, 3.56; for CGAACGAGGGCATGAGGTGATAGCAAATGCCGAT, 0.93. In the case of TCATATAGGTAAAATGTGAAAGTCGGTGTGGTAA it was 0.774. TCAGACAGGTGAAGGTAACTCATGTACGCAGTCG: the PBM binding z-score turned out to be 0.532.

On to ATACGTAGGTTAGCTGGGGTCATTCAGACTAGGC, for which the PBM binding z-score is 6.12. Sequence TAGCCTAGGTCAGATCGTGCCAGTATACGCTATA yielded a PBM binding z-score of 0.516. In the case of AGAACGAGGGCCCGCTGAGTTGATAGCAGAGTAG it was -1.03.
